Reference: PubChem BioAssay (EPA / NIEHS)
Inconclusive results are not listed. Activity calls are given as the source filed them. Rule for the calls: active = hit-call score of the fitted dose curve at least 0.9, where 1 is the maximum; inconclusive = response in the unintended direction; inactive = score below 0.9.

Columns and labels:
[1] = ACEA_AR_agonist_AUC_viability: ACEA Biosciences xCELLigence Real-Time Cell Analysis on Androgen Receptor Agonism for Viability (AID 2283775)
Summary of the method: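 Read-out is area under the impedance curve at 80 h post-dose in 22Rv1 cells, with DMSO as baseline and signal loss taken as reduced viability. Compounds ran in duplicate from 100 uM final.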

[2] = ACEA_AR_antagonist_AUC_viability: ACEA Biosciences xCELLigence Real-Time Cell Analysis on Androgen Receptor Antagonism for Viability (AID 2283776);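 note: 22Rv1 human prostate cancer cells growing on impedance electrode plates; area under impedance growth curve at 80 h after dosing as viability; hits lower the growth signal relative to DMSO meaning cytotoxicity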
Summary of the method: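 Impedance read-out (RT-CES): area under growth curve at 80 h post-dose, loss of signal scored vs DMSO baseline. 22Rv1 cells; 8-pt 1:4 series, top 100 uM final, ≤0.5% DMSO; biological duplicate.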

[3] = ACEA_ER_AUC_viability: ACEA Biosciences xCELLigence Real-Time Cell Analysis on Estrogen Receptor Agonism for Viability (AID 2283782);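 note: continuous compound exposure with impedance area under curve over 80 h; hit means loss of impedance signal meaning reduced cell growth or viability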
Summary of the method: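 T-47D human breast cells in phenol red-free RPMI1640 with 10% charcoal-stripped FBS were dosed with an 8-point 1:4 dilution series from 100 uM top final concentration, in duplicate. Impedance-based growth was followed for 80 h; AUC analysed versus DMSO.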

[4] = target: AR (gene 367) (UniProt P10275); assay: ACEA_AR_antagonist_80hr: ACEA Biosciences xCELLigence Real-Time Cell Analysis on Androgen Receptor Antagonism for Proliferation (AID 2283787);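 note: 22Rv1 human prostate cancer cells with growth followed by electrical impedance; hits lower the impedance growth signal relative to DMSO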
Summary of the method: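 Impedance readout (RT-CES), 80 h post-dose; loss-of-signal vs DMSO baseline. 22Rv1 cells in assay medium. Compounds: 8-pt 1:4 series, max 100 uM final, up to 0.5% DMSO; n = 2.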

Sequence of AR (gene 367) (P10275 whole entry, looked up): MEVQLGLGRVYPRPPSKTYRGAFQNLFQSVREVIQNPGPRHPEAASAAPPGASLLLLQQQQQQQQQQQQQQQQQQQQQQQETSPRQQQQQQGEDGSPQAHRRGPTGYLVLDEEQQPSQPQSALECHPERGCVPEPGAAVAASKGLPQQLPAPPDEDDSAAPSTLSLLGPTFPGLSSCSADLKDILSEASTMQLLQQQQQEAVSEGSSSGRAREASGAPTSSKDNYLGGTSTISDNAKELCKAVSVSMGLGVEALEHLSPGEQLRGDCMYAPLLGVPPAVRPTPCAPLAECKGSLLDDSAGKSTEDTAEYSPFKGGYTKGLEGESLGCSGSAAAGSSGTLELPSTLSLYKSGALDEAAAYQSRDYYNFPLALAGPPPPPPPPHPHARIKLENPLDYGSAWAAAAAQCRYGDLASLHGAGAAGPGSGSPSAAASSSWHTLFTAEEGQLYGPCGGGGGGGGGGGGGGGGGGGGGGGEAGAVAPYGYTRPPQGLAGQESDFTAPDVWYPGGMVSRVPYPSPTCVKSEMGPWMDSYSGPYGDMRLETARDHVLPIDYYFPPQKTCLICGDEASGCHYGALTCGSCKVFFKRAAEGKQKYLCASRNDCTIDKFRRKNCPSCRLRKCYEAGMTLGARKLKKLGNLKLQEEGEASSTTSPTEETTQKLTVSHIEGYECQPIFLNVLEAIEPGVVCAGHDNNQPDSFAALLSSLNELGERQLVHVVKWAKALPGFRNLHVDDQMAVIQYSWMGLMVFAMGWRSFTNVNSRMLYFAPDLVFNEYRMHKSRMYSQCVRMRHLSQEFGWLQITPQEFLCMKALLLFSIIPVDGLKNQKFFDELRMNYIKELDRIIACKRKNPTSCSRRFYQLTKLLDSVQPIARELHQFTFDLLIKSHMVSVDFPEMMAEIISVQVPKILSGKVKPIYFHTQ

Which results are given for `CC(Cc1ccc(O)c(O)c1)C(C)Cc1ccc(O)c(O)c1` (stereo not drawn)?
outcome [1]: inactive; outcome [2]: inactive; AC50 [3]: 27.6 µM (active)

For `C=C(C)C(=O)OCC(F)(F)C(F)(F)C(F)(F)F`, which outcome [3] is on record?
The outcome was “inactive”.

With `FC(F)(F)C(F)(F)C(F)(F)C(F)(F)C(F)(F)C(F)(F)CCS` as the molecule, how does the outcome [3] read?
Its outcome is “inactive”.

With `CC(C)(C)c1ccc(OC2CCCCC2O)cc1` (stereo not drawn) as the molecule, how does the outcome [3] read?
Its outcome is “inactive”.

Which outcome [3] does the source give for `OCC(F)(F)C(F)(F)C(F)(F)C(F)F` here?
Its outcome is “inactive”.

Which outcome [3] does the source give for `COC(OC(C)=O)c1ccccc1` (stereo not drawn) here?
The outcome was “inactive”.

With `COC(=O)C1CCC(C(=O)OC)CC1` (stereo not drawn) as the molecule, how does the outcome [1] read?
The outcome was “inactive”.

And the outcome [2]?
Its outcome is “inactive”.

What about the outcome [3] of the same molecule?
Its outcome is “inactive”.

Which results are given for `CC(CCl)OP(=O)(OC(C)CCl)OC(C)CCl` (stereo not drawn)?
outcome [1]: inactive; outcome [2]: inactive

For `[Co]`, which outcome [1] is on record?
Its outcome is “inactive”.

What about the outcome [3] of the same molecule?
Its outcome is “inactive”.

For `O=C(O)C(F)(F)C(F)(F)C(F)(F)C(F)(F)C(F)(F)C(F)(F)C(F)(F)C(F)(F)Cl`, which AC50 [3] is on record?
Its AC50 is 119 µM (active).

For `FC(F)(F)C(F)(F)C(F)(F)C(F)(F)C(F)(F)C(F)(F)C(F)(F)I`, which outcome [3] is on record?
Its outcome is “inactive”.

For `CC/C=C\CCOC(C)=O`, which outcome [1] is on record?
The outcome was “inactive”.

And the outcome [2]?
The outcome was “inactive”.

And the outcome [3]?
Its outcome is “inactive”.

With `Cc1ccc(S(=O)(=O)NCl)cc1` as the molecule, how does the outcome [3] read?
Its outcome is “inactive”.

Which outcome [3] does the source give for `FC(F)(F)C(F)(F)C(F)(F)C(F)(F)C(F)(F)C(F)(F)CC1CO1` (stereo not drawn) here?
The outcome was “inactive”.

With `CCCCCCOC(=O)c1ccccc1O` as the molecule, how does the outcome [1] read?
The outcome was “inactive”.

And the outcome [2]?
Its outcome is “inactive”.

And the outcome [3]?
Its outcome is “inactive”.

What about the outcome [4] of the same molecule?
Its outcome is “inactive”.

With `OC[C@@H](O)[C@@H](O)[C@H](O)[C@@H](O)CO` as the molecule, how does the outcome [1] read?
Its outcome is “inactive”.

And the outcome [2]?
The outcome was “inactive”.

What about the outcome [3] of the same molecule?
Its outcome is “inactive”.

For `C1COCCN1`, which outcome [1] is on record?
The outcome was “inactive”.

And the outcome [2]?
Its outcome is “inactive”.

What about the outcome [3] of the same molecule?
The outcome was “inactive”.

What does the source list for `CCCCC(CC)COP(=O)(O)OCC(CC)CCCC` (stereo not drawn)?
outcome [2]: inactive; AC50 [3]: 79.2 µM (active)

Which outcome [1] does the source give for `CC(C)OC(=O)c1ccccc1C(=O)OC(C)C` here?
The outcome was “inactive”.

What about the outcome [2] of the same molecule?
The outcome was “inactive”.

What about the outcome [3] of the same molecule?
The outcome was “inactive”.

For `N=C(N)C(F)(F)C(F)(F)C(F)(F)C(F)(F)C(F)(F)C(F)(F)C(F)(F)F`, which AC50 [3] is on record?
The AC50 was 75 µM (active).
